Where “and” joins values, the source holds several entries; their conditions need not be identical. Equal entries are not always repeated. Calls of active or inactive are those of the source. How the source made its calls: active means hit-call score of the fitted dose curve at least 0.9, where 1 is the maximum; inactive means score below 0.9.

The assay is described as follows: BSK_LPS_PGE2: BioMAP Diversity Plus: LPS Assay for Prostaglandin E2 (PGE2) Biomarker Activity (AID 2283082). The following applies: primary human HUVEC with PBMC; actives raise or lower the signal. The procedure:
BSK_LPS is a cell-based, multiplexed-readout assay that uses umbilical vein endothelium and peripheral blood mononuclear cells, a human vascular primary cell co-culture, with measurements taken at 24 hours after chemical dosing in a 96-well plate.BSK_LPS_PGE2 is an assay component measured in the BSK_LPS assay. It measures PGE2 antibody related to regulation of gene expression using ELISA technology.Data from the assay component BSK_LPS_PGE2 was analyzed into 1 assay endpoint. This assay endpoint, BSK_LPS_PGE2, was analyzed with bidirectional fitting relative to DMSO as the negative control and baseline of activity. Using a type of binding reporter, gain or loss-of-signal activity can be used to understand changes in the signaling as they relate to the gene PTGER2. Furthermore, this assay endpoint can be referred to as a primary readout, because this assay has produced multiple assay endpoints where this one serves a signaling function. To generalize the intended target to other relatable targets, this assay endpoint is annotated to the gpcr intended target family, where the subfamily is rhodopsin-like receptor.
The levels of cell surface (or secreted, indicated by the prefix "s") biomarker endpoints were measured by ELISA. Overt cytotoxicity to cells in confluent adherent cultures (all systems other than the BT system) was assessed by measuring total protein levels using sulforhodamine B (SRB) staining in parallel cultures at the time of biomarker measurements, indicated as SRB endpoints. For proliferation assays for adherent cell types, individual cell types are cultured at sub-confluence and relative cell numbers quantified by SRB staining at time points optimized for each system (48 h: 3C and CASM3C systems; 72 h: BT and HDF3CGF systems; 96 h: SAg system). SRB was performed by staining cells with 0.1% SRB after fixation with 10% TCA and reading wells at 560 nm.Viability and proliferation of PBMC (T cells) was quantified by Alamar Blue reduction for the SAg and BT systems. For PBMC viability (referred to as PBMC Cytotoxicity within the assay endpoint names), cells were plated (75,000/well in a 96-well plate) and then chemical samples added for 1 h before addition of activators, SEB and TSST-1 (20 ng/mL final concentration each). Cells were incubated for 90 h. Then, Alamar Blue (20 uL/well) (Invitrogen, Cat DAL1100) was added for 6 h, and the plates were read with a fluorescence microplate reader at 546/580 nm (excitation/emission). For PBMC proliferation, cells were plated and activated as above but incubated for only 16 h prior to addition of Alamar Blue. Plates were read after 6 h.
With `ClC(Cl)=C(c1ccc(Cl)cc1)c1ccccc1Cl`, the result was inactive.
On the same count and under the same terms, then `CCN(CC)c1ccccc1`, with “inactive”; and `ClC(Cl)c1ccccc1`, with “inactive”.
On the same count and under the same terms, for `O=[N+]([O-])c1ccc(Cl)c(Cl)c1` the value was “inactive”; for `COP(=O)(CCC(=O)NCO)OC`, “inactive”; for `Cc1cccc(N)c1`, “inactive”.
Still for that read-out and setting: for `Nc1cc2c3c(c1)C(c1ccccc1)=N[C@@H](NC(=O)c1cccnc1)C(=O)N3CC2` the value was “inactive”; for `CC(O)C(F)(F)C(F)(F)F` (stereo not given), “inactive”.
For the compound `Cc1ccc([N+](=O)[O-])cc1C`, the outcome was inactive.
In the case of `O=P(Oc1ccccc1)(Oc1ccccc1)Oc1ccccc1`, the result was inactive.
The same measure, in the same setting: for `CC(C)(C)OOC(C)(C)C` the value was “inactive”; for `O=C(O)C(Cl)Cl`, “inactive”; for `O=P1(N(CCCl)CCCl)NCCCO1` (stereo not given), “inactive”.
As to `FC(F)(F)C(F)(C(F)(F)F)C(F)(F)C(F)(F)CC1CO1` (stereo not given), the outcome was inactive.
On the same count and under the same terms, for `CCOc1ccc(C(C)(C)COCc2cccc(Oc3ccccc3)c2)cc1` the value was “inactive”.
Regarding `CC(C)(C)c1ccccc1OP(=O)(Oc1ccccc1)Oc1ccccc1`, the result was inactive.
On to `N#Cc1c(-c2ccc(Cl)cc2)[nH]c(C(F)(F)F)c1Br`, for which the AC50 (in general, the concentration at which the activity in the assay is half-maximal) is 949 nM (active).
On to `CCCCOCCOP(=O)(OCCOCCCC)OCCOCCCC`, for which the result was inactive.
Turning to `c1ccc2c(c1)Nc1ccccc1S2`, the AC50 is 374 nM (active).
As for `O=S1(=O)OCC2C(CO1)C1(Cl)C(Cl)=C(Cl)C2(Cl)C1(Cl)Cl` (stereo not given), the result was inactive.
With `CCC(C)(C)c1ccc(O)cc1`, the outcome was inactive.
Regarding `CN(C)C(=O)Cl`, the result was inactive.
On to `ClC(Cl)(Cl)c1ccccc1`, for which the result was inactive.
On to `CC(Cc1ccc(OCC(=O)O)cc1)NCC(O)c1csc(C(F)(F)F)n1` (stereo not given), for which the result was inactive.
For `c1cc2c3c(cccc3c1)CC2`, the result was inactive.
As for `OCC(F)(F)OC(F)(F)C(F)(F)OC(F)(F)CO`, the result was inactive.
Take `Nc1ccc(Cl)cc1`: the outcome was inactive.
Consider `O=C(O)C(F)(F)OC(F)(F)C(F)(F)OC(F)(F)C(=O)O`, for which the outcome was inactive.
In the case of `COP(=O)(O)OC`, the result was inactive.
In the case of `O=C(O)C(F)(F)OC(F)(F)C(F)(F)OC(F)(F)F`, the outcome was inactive.
`CC(C)(C)c1ccc(O)cc1`: the AC50 was 3650 nM (active).
As for `ClC1=C(Cl)C2(Cl)C3C(Cl)C(Cl)CC3C1(Cl)C2(Cl)Cl` (stereo not given), the result was inactive.
Consider `COP(N)(=S)OC`, for which the result was inactive.
`C=CC(=O)OCC(F)(F)C(F)F`: the AC50 was 39.4 µM (active) and 31.6 µM (active).
For `CCCCN(CCCC)N=O`, the result was inactive.
On the same count and under the same terms, for `CCOP(=S)(OCC)SCS(=O)(=O)CC` the value was “inactive”; for `O=P(OCC(Br)CBr)(OCC(Br)CBr)OCC(Br)CBr` (stereo not given), “inactive”.
In the case of `Cc1ccc(O)cc1C`, the AC50 was 4570 nM (active).
Regarding `COC(=O)C(F)(F)C(F)(F)OC(F)(C(F)(F)F)C(F)(F)OC(F)=C(F)F` (stereo not given), the outcome was inactive.
Same read-out and setting: for `CCNc1nc(Cl)nc(NC(C)(C)C)n1` the value was “inactive”.

The values are drawn from PubChem BioAssay (EPA / NIEHS).
